# From PubChem BioAssay (NCI)
# Compounds without any hit were thinned out: in the full panel of roughly 83,000, 20% have a hit.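 Single-dose data. Exposure time 48 hours. Values below 10 considered active.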 Values without a mark were called inactive. Activity calls are given as the source filed them.
# Experiments:
# Experiment in all cases: NCI-60 one-dose screen, 48 h (100 = growth as untreated, 0 = no growth, -100 = all killed)
# Settings in all cases: 10 µM unless noted
# HCT-15 colon = tested on: HCT-15 colon
# HT29 colon = tested on: HT29 colon
# SNB-75 CNS = tested on: SNB-75 CNS
# SNB-19 CNS = tested on: SNB-19 CNS
# U251 CNS = tested on: U251 CNS
# PC-3 prostate = tested on: PC-3 prostate
# SK-MEL-5 melanoma = tested on: SK-MEL-5 melanoma
# UACC-62 melanoma = tested on: UACC-62 melanoma
# LOX IMVI melanoma = tested on: LOX IMVI melanoma
# SK-MEL-28 melanoma = tested on: SK-MEL-28 melanoma
# SK-MEL-2 melanoma = tested on: SK-MEL-2 melanoma
# EKVX NSCLC = tested on: EKVX NSCLC
# SN12C renal = tested on: SN12C renal
# TK-10 renal = tested on: TK-10 renal
# ACHN renal = tested on: ACHN renal
# CAKI-1 renal = tested on: CAKI-1 renal
# A498 renal = tested on: A498 renal
# CCRF-CEM leukemia = tested on: CCRF-CEM leukemia
# MOLT-4 leukemia = tested on: MOLT-4 leukemia
# UO-31 renal = tested on: UO-31 renal
SMILES,growth (HCT-15 colon),growth (HT29 colon),growth (SNB-75 CNS),growth (SNB-19 CNS),growth (U251 CNS),growth (PC-3 prostate),growth (SK-MEL-5 melanoma),growth (UACC-62 melanoma),growth (LOX IMVI melanoma),growth (SK-MEL-28 melanoma),growth (SK-MEL-2 melanoma),growth (EKVX NSCLC),growth (SN12C renal),growth (TK-10 renal),growth (ACHN renal),growth (CAKI-1 renal),growth (A498 renal),growth (CCRF-CEM leukemia),growth (MOLT-4 leukemia),growth (UO-31 renal)
O=C(Nc1ccc2[nH]ncc2c1)c1csc(Nc2ccccc2)n1,16.9%,11.8%,36%,30.1%,28.7%,38.7%,12.3%,26.8%,40.8%,64.1%,29.6%,45.8%,41.1%,48.1%,56.5%,36.5%,22.2%,19.4%,43.9%,
O=C(Nc1ccc2c(c1)-c1ccccc1C2)C1CC(=O)N(c2ccc3c(c2)OCO3)C1 (stereo not given),89.3% [50 µM],64.6% [50 µM],-2.42% [50 µM] (active),46.4% [50 µM],19% [50 µM],33.1% [50 µM],56% [50 µM],44.3% [50 µM],63.1% [50 µM],33.4% [50 µM],89.2% [50 µM],78.1% [50 µM],,60.6% [50 µM],64.5% [50 µM],61% [50 µM],26.1% [50 µM],100% [50 µM],99.7% [50 µM],97.7% [50 µM]
O=C(Nc1ncc(Cc2ccccc2)s1)c1cc(-c2ccccc2)nc2ccccc12,94.7%,104%,92.6%,98.1%,98.2%,94.8%,98.8%,89.8%,86.7%,105%,105%,98.1%,,98.1%,99.4%,93.7%,103%,95.4%,95.6%,78.7%
Cc1[nH]c(C(=O)Nc2ccccc2OC2CCNC2)c(Cl)c1Cl (stereo not given),77.7%,77.8%,65.2%,85.3%,64.4%,80.2%,85.8%,68.1%,30.7%,106%,96.5%,70.3%,,122%,42.8%,76%,70.7%,59.3%,87.8%,45.5%
Clc1ccc2c(NCCCn3cnc4c(N5CCCC5)nc(Cl)nc43)ccnc2c1,95.5%,100%,86.3%,103%,99.8%,91.9%,99.7%,101%,90.2%,107%,89.6%,96.4%,,102%,91.8%,90.8%,94.4%,104%,,77.4%
Nc1n[nH]c2cccc(C#Cc3cccc(C(=O)Nc4ccc(Cl)c(C(F)(F)F)c4)c3)c12,56.4%,26%,65.7%,89.1%,69%,59.6%,46.7%,22.2%,18.1%,24.7%,,74.2%,51.7%,91.5%,59.1%,94.5%,35.6%,35.8%,31.2%,29.6%
O=C1NC(=O)C(=Cc2cc(-c3ccc(Cl)cc3)n(-c3ccccc3)n2)C(=O)N1,89.4%,112%,92.4%,87.3%,96.7%,100%,96.6%,90.5%,104%,98.5%,,91.6%,92.5%,88.3%,95.2%,92.8%,93.5%,92.7%,,86.6%
CCOC(=O)c1c(C)c2c(n1Cc1ccccc1)CSc1cc(C#N)c(=O)[nH]c1-2,66.3% [100 µM],71% [100 µM],25.4% [100 µM],89.3% [100 µM],49.8% [100 µM],70% [100 µM],100% [100 µM],70.9% [100 µM],72.9% [100 µM],105% [100 µM],92.2% [100 µM],67.1% [100 µM],,40.5% [100 µM],49.3% [100 µM],58.9% [100 µM],92% [100 µM],90.4% [100 µM],118% [100 µM],
COc1ccc(-c2ccc(-c3ccc(C(=N)N)nc3)s2)cc1,-77% (active),-43.1% (active),116%,4.32% (active),-51.9% (active),-37.4% (active),70.8%,-94.2% (active),-89% (active),93.8%,,38.8%,-78.9% (active),-65.8% (active),-100% (active),-92.3% (active),94.3%,-43.4% (active),-53.7% (active),-96.8% (active)
N#C/C(=N\Nc1ccccc1)C(=O)Nc1cc(-c2ccccc2)nn1-c1ccccc1,13.1%,31.5%,68.2%,14.6%,8.34% (active),10%,-27.5% (active),14.2%,52.9%,44.9%,,28.3%,3.41% (active),38.6%,39%,37.9%,1.62% (active),26.6%,33.3%,29.7%
COc1cc(OCc2cccc(-c3ccc4c(c3)OCCO4)c2C)cc(OC)c1C=O,60.1%,67.6%,81.2%,72.7%,85.6%,65.5%,-9.95% (active),38%,58.7%,67.1%,,53.7%,68.2%,43.4%,48%,25.9%,-10.4% (active),59.1%,56.4%,51%
c1ccc(-c2cn3nc(-c4c[nH]c5ccccc45)sc3n2)cc1,56.2%,86%,54.1%,87.6%,92.4%,76.8%,74.2%,71%,86%,86.8%,,70.3%,83%,105%,83.3%,66.1%,89.9%,86.4%,,46.4%
CN(C)CCOc1nc2c3cc([N+](=O)[O-])ccc3nn2c2ccccc12,25.9%,26.1%,77.1%,19.5%,21%,47.1%,45.6%,41.8%,20.2%,93.7%,,67.3%,14%,60.8%,-51.3% (active),23.6%,31.6%,11.7%,2.34% (active),23.4%
COc1ccccc1-c1nc2ccc3[nH]ncc3c2c2c1CCCC2,88.6%,67.5%,38.3%,85.6%,96.7%,82%,83.4%,71.3%,80.5%,89.2%,,44.3%,80.5%,60.4%,58.2%,21.8%,6.87% (active),66.6%,42.6%,36.3%
CCCCN(CCC#N)C(N)=O,101%,114%,105%,98.9%,107%,91.2%,99.5%,95.4%,105%,102%,104%,101%,,98.9%,97.7%,82.7%,89.6%,96.7%,107%,98.4%
COc1cccc(C2C(C#N)=C(N)Oc3c2ccc2ccccc32)c1 (stereo not given),9.22% (active),7.48% (active),79.8%,37.3%,24.6%,21.5%,-1.37% (active),37.6%,14.6%,69.3%,,53.1%,24.2%,62%,25.8%,30.1%,45.1%,8.64% (active),12.3%,43%
